The source made the active and inactive calls.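 Rule for the calls: active = normalized viability below 100% at a tested concentration; inactive = the rest.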

One test in a line: drug combination growth inhibition, ovarian cancer – cell-based, oncology-focused library, rucaparib conditional, profiling panel (AID 1508598). The note with it: patient-derived ovarian cancer cells, CellTiter-Glo viability, 144 h; at 0.0781 µM; OCI-C5x cells; without rucaparib; active compounds read low. Background: In ATP-based viability assays light output follows the ATP content of the culture.
Consider `N[C@@H]1CCCN(c2c(/C=C3\SC(=O)NC3=O)cccc2-c2ccccc2)C1`, for which the viability was 115% (inactive).

With `C[C@@H]1C[C@H]2[C@@H]3CCC4=CC(=O)C=C[C@]4(C)[C@]3(F)[C@H](O)C[C@]2(C)[C@]1(O)C(=O)CO`, the viability is 107% (inactive).

Regarding `Cc1cc2c(C(=O)NC[C@H](C)c3ccccc3)c(O)c(O)cc2c(O)c1-c1c(C)cc2c(C(=O)NC[C@H](C)c3ccccc3)c(O)c(O)cc2c1O`, the viability was 110% (inactive).

Take `Nc1nc(F)nc2c1ncn2[C@H]1O[C@H](CO)[C@@H](O)[C@@H]1O`: the viability was 111% (inactive).

For `COc1cccc2c1C(=O)c1c(O)c3c(c(O)c1C2=O)C[C@@](O)(C(=O)CO)C[C@H]3O[C@H]1C[C@H](N)[C@@H](O)[C@H](C)O1`, the viability is 83.9% (active).

Regarding `C=C1/C(=C/C=C2\CCC[C@@]3(C)[C@H]2CC[C@H]3[C@H](C)/C=C/[C@@H](C)C(C)C)C[C@H](O)C[C@@H]1O`, the viability is 100% (inactive).

Turning to `CO[C@H]1C[C@H]2CC[C@@H](C)[C@@](O)(O2)C(=O)C(=O)N2CCCC[C@H]2C(=O)O[C@H]([C@H](C)C[C@@H]2CC[C@H](OP(C)(C)=O)[C@H](OC)C2)CC(=O)[C@H](C)/C=C(\C)[C@@H](O)[C@@H](OC)C(=O)[C@H](C)C[C@H](C)/C=C/C=C/C=C/1C`, the viability is 96.7% (active).

Take `C=CCNC1=C2C[C@@H](C)C[C@H](OC)[C@H](O)[C@@H](C)/C=C(\C)[C@H](OC(N)=O)[C@@H](OC)/C=C\C=C(\C)C(=O)NC(=CC1=O)C2=O`: the viability was 112% (inactive).

With `CC[C@]1(O)C[C@@H]2CN(CCc3c([nH]c4ccccc34)[C@@](C(=O)OC)(c3cc4c(cc3OC)N(C=O)[C@@H]3C45CCN4CC=C[C@](CC)([C@H]45)[C@H](OC(C)=O)[C@]3(O)C(=O)OC)C2)C1` (stereo partly specified), the viability is 37.2% (active).

Turning to `COc1cccc2c1C(=O)c1c(O)c3c(c(O)c1C2=O)C[C@@](O)(C(C)=O)C[C@H]3O[C@H]1C[C@H](N)[C@H](O)[C@H](C)O1`, the viability was 105% (inactive).

Turning to `CCOc1ccc(Cc2cc([C@@H]3O[C@H](CO)[C@@H](O)[C@H](O)[C@@H]3O)ccc2Cl)cc1`, the viability was 108% (inactive).

For `CC(=O)[C@]1(O)Cc2c(O)c3c(c(O)c2[C@H](O[C@H]2C[C@H](N)[C@H](O)[C@H](C)O2)C1)C(=O)c1ccccc1C3=O`, the viability is 7.56% (active).

As to `CCC1=CC2CN(C1)Cc1c([nH]c3ccccc13)[C@@](C(=O)OC)(c1cc3c(cc1OC)N(C)[C@H]1[C@@](O)(C(=O)OC)[C@H](OC(C)=O)[C@]4(CC)C=CCN5CC[C@@]31[C@H]54)C2` (stereo partly specified), the viability was 22.9% (active).

With `CC(=O)O[C@H]1C(=O)[C@@]2(C)C([C@H](OC(=O)c3ccccc3)[C@]3(O)C[C@H](OC(=O)[C@H](O)[C@@H](NC(=O)c4ccccc4)c4ccccc4)C(C)=C1C3(C)C)[C@]1(OC(C)=O)CO[C@@H]1C[C@H]2O` (stereo partly specified), the viability is 30.2% (active).

Regarding `CO[C@H]1C[C@H]2CC[C@@H](C)[C@@](O)(O2)C(=O)C(=O)N2CCCC[C@H]2C(=O)O[C@H]([C@H](C)C[C@@H]2CC[C@H](OC(=O)C(C)(CO)CO)[C@H](OC)C2)CC(=O)[C@H](C)/C=C(\C)[C@@H](O)[C@@H](OC)C(=O)[C@H](C)C[C@H](C)/C=C/C=C/C=C/1C`, the viability was 84.7% (active).

On to `CO[C@H]1/C=C\C=C(\C)C(=O)NC2=CC(=O)C(NCCN(C)C)=C(C[C@@H](C)C[C@H](OC)[C@H](O)[C@@H](C)/C=C(\C)[C@@H]1OC(N)=O)C2=O`, for which the viability is 27.4% (active).

For `CC(C)(C(=O)NCC(F)(F)C(F)(F)F)C(=O)N[C@H]1C(=O)Nc2ccccc2-c2ccccc21`, the viability is 119% (inactive).

`CC1(C)O[C@@H]2C[C@H]3[C@@H]4CCC5=CC(=O)C=C[C@]5(C)[C@]4(F)[C@H](O)C[C@]3(C)[C@@]2(C(=O)CO)O1`: the viability is 120% (inactive).

The test is the same for the next values; noted with them: patient-derived ovarian cancer cells, CellTiter-Glo viability, 144 h; at 0.0781 µM; OCI-P5x cells; with rucaparib 20 µM; active compounds read low; 100% = cells with rucaparib alone.
Turning to `N[C@@H]1CCCN(c2c(/C=C3\SC(=O)NC3=O)cccc2-c2ccccc2)C1`, the viability was 101% (inactive).

Take `C[C@@H]1C[C@H]2[C@@H]3CCC4=CC(=O)C=C[C@]4(C)[C@]3(F)[C@H](O)C[C@]2(C)[C@]1(O)C(=O)CO`: the viability is 100% (inactive).

As for `Cc1cc2c(C(=O)NC[C@H](C)c3ccccc3)c(O)c(O)cc2c(O)c1-c1c(C)cc2c(C(=O)NC[C@H](C)c3ccccc3)c(O)c(O)cc2c1O`, the viability is 105% (inactive).

Take `Nc1nc(F)nc2c1ncn2[C@H]1O[C@H](CO)[C@@H](O)[C@@H]1O`: the viability was 110% (inactive).

`COc1cccc2c1C(=O)c1c(O)c3c(c(O)c1C2=O)C[C@@](O)(C(=O)CO)C[C@H]3O[C@H]1C[C@H](N)[C@@H](O)[C@H](C)O1`: the viability is 54% (active).

Consider `C=C1/C(=C/C=C2\CCC[C@@]3(C)[C@H]2CC[C@H]3[C@H](C)/C=C/[C@@H](C)C(C)C)C[C@H](O)C[C@@H]1O`, for which the viability is 105% (inactive).

On to `CO[C@H]1C[C@H]2CC[C@@H](C)[C@@](O)(O2)C(=O)C(=O)N2CCCC[C@H]2C(=O)O[C@H]([C@H](C)C[C@@H]2CC[C@H](OP(C)(C)=O)[C@H](OC)C2)CC(=O)[C@H](C)/C=C(\C)[C@@H](O)[C@@H](OC)C(=O)[C@H](C)C[C@H](C)/C=C/C=C/C=C/1C`, for which the viability was 76.7% (active).

Take `C=CCNC1=C2C[C@@H](C)C[C@H](OC)[C@H](O)[C@@H](C)/C=C(\C)[C@H](OC(N)=O)[C@@H](OC)/C=C\C=C(\C)C(=O)NC(=CC1=O)C2=O`: the viability was 41.9% (active).

Turning to `CC[C@]1(O)C[C@@H]2CN(CCc3c([nH]c4ccccc34)[C@@](C(=O)OC)(c3cc4c(cc3OC)N(C=O)[C@@H]3C45CCN4CC=C[C@](CC)([C@H]45)[C@H](OC(C)=O)[C@]3(O)C(=O)OC)C2)C1` (stereo partly specified), the viability was 51% (active).

For the compound `COc1cccc2c1C(=O)c1c(O)c3c(c(O)c1C2=O)C[C@@](O)(C(C)=O)C[C@H]3O[C@H]1C[C@H](N)[C@H](O)[C@H](C)O1`, the viability was 74.4% (active).

In the case of `CCOc1ccc(Cc2cc([C@@H]3O[C@H](CO)[C@@H](O)[C@H](O)[C@@H]3O)ccc2Cl)cc1`, the viability is 106% (inactive).

`CC(=O)[C@]1(O)Cc2c(O)c3c(c(O)c2[C@H](O[C@H]2C[C@H](N)[C@H](O)[C@H](C)O2)C1)C(=O)c1ccccc1C3=O`: the viability was 55.5% (active).

On to `CCC1=CC2CN(C1)Cc1c([nH]c3ccccc13)[C@@](C(=O)OC)(c1cc3c(cc1OC)N(C)[C@H]1[C@@](O)(C(=O)OC)[C@H](OC(C)=O)[C@]4(CC)C=CCN5CC[C@@]31[C@H]54)C2` (stereo partly specified), for which the viability is 49.1% (active).

Regarding `CC(=O)O[C@H]1C(=O)[C@@]2(C)C([C@H](OC(=O)c3ccccc3)[C@]3(O)C[C@H](OC(=O)[C@H](O)[C@@H](NC(=O)c4ccccc4)c4ccccc4)C(C)=C1C3(C)C)[C@]1(OC(C)=O)CO[C@@H]1C[C@H]2O` (stereo partly specified), the viability is 64.9% (active).

For the compound `CO[C@H]1C[C@H]2CC[C@@H](C)[C@@](O)(O2)C(=O)C(=O)N2CCCC[C@H]2C(=O)O[C@H]([C@H](C)C[C@@H]2CC[C@H](OC(=O)C(C)(CO)CO)[C@H](OC)C2)CC(=O)[C@H](C)/C=C(\C)[C@@H](O)[C@@H](OC)C(=O)[C@H](C)C[C@H](C)/C=C/C=C/C=C/1C`, the viability is 70.8% (active).

As to `CO[C@H]1/C=C\C=C(\C)C(=O)NC2=CC(=O)C(NCCN(C)C)=C(C[C@@H](C)C[C@H](OC)[C@H](O)[C@@H](C)/C=C(\C)[C@@H]1OC(N)=O)C2=O`, the viability was 17.4% (active).

Take `CC(C)(C(=O)NCC(F)(F)C(F)(F)F)C(=O)N[C@H]1C(=O)Nc2ccccc2-c2ccccc21`: the viability was 92% (active).

`CC1(C)O[C@@H]2C[C@H]3[C@@H]4CCC5=CC(=O)C=C[C@]5(C)[C@]4(F)[C@H](O)C[C@]3(C)[C@@]2(C(=O)CO)O1`: the viability was 92.1% (active).

The viability is a read-out of living cells in per cent, often relative to untreated cells.

Values taken from PubChem BioAssay.
